The text below walks through data of ChEMBL document CHEMBL3988442, “University of Dundee, Small-Polar-MMV Screening Library” (2021).

For some of these results: Results with a measured potency or affinity are listed apart.

Design in all cases: scale not given: direction of the effect not stated beside the values
Test [1] deals with Protein translocase subunit SecA (Escherichia coli (strain K12)) (UniProt P10408). Briefly: Assay to Identify E. coli SecA ATPase Inhibitors. Conditions: 30 µM. It counts as functional.
Test [2] has as its target T1, Ubiquitin-activating enzyme e1, putative (Leishmania donovani (strain BPK282A1)) (UniProt E9BSI1).
T1 sequence (whole entry): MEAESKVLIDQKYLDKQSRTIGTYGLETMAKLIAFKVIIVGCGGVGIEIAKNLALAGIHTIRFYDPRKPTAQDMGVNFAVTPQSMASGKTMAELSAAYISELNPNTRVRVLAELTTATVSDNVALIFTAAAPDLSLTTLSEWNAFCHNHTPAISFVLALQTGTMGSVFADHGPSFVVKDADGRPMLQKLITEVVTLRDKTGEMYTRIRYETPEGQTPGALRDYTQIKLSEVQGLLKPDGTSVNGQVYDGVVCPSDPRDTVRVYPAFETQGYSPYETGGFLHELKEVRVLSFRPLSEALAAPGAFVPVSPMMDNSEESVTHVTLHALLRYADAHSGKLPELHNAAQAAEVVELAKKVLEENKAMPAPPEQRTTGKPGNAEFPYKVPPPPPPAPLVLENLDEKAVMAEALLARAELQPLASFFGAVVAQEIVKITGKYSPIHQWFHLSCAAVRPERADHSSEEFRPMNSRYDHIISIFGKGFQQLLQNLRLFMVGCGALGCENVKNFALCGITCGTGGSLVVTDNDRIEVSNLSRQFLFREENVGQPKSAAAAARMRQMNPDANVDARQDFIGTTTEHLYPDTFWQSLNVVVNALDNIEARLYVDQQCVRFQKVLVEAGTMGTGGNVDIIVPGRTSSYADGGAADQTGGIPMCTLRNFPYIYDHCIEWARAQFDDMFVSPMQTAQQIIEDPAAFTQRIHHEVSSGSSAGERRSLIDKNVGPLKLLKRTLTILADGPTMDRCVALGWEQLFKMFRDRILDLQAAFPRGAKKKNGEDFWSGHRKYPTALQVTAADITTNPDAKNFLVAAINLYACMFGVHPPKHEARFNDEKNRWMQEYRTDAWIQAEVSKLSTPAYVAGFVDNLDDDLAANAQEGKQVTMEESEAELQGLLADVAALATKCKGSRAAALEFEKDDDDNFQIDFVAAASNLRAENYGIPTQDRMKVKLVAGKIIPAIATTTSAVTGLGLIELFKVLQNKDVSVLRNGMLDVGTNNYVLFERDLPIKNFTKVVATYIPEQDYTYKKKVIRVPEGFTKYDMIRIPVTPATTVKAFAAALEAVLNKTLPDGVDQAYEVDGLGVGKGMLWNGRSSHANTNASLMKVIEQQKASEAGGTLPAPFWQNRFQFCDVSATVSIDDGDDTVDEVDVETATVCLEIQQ
Briefly: Leishmania donovani Ubiquitin Activating Enzyme (LdE1). It counts as functional. Particulars: 30 µM.

Test [3] deals with AMP-activated protein kinase, AMPK (Homo sapiens) (UniProt P54646+O43741+P54619+Q9UGJ0+Q9Y478+Q13131+Q9UGI9). Briefly: AMP-dependent Kinase enzyme assay. An in vitro enzyme assay that detects ADP turnover that is directly proportional to AMPK activity. This uses naive AMPK that is activated during the assay with MK-8722. Particulars: 30 µM. The class given is functional.
The target of test [4] is Sialic acid-binding Ig-like lectin 9 (Homo sapiens) (UniProt Q9Y336). Briefly: Hs-Siglec9 ALPHAscreen SOP 20170721. Conditions: 10 µM. (In Alpha technology, singlet oxygen from a donor bead excites a nearby acceptor bead.)
The subject of a further test is Trypanosoma cruzi. The test can be described thus: Trypanosoma cruzi phosphomannomutase and mannose-1-phosphate guanylyltransferase assay. Particulars: 10 µM. It counts as functional.
Test [5] deals with T2, Arginase-2, mitochondrial (Homo sapiens) (UniProt P78540).
T2 sequence (whole entry): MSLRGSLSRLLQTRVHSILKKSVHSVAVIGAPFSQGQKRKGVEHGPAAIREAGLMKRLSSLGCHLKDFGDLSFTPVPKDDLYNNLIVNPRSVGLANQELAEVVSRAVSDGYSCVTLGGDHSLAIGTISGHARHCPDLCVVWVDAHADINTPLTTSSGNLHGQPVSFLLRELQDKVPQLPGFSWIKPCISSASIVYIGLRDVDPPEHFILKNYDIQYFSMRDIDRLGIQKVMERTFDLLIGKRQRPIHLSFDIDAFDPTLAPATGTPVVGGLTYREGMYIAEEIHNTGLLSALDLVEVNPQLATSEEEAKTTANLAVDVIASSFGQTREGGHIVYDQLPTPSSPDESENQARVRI
The test can be described thus: in vitro enzyme assay to detect the production of urea directly proportional to the activity of Arginase II. Further: in the data most compounds retested in dose-response had high values. The class given is functional. Conditions: 33.3 µM.

For test [6], the target named is T3, Proteasome subunit beta (Trypanosoma cruzi) (UniProt O96673).
T3 sequence (whole entry): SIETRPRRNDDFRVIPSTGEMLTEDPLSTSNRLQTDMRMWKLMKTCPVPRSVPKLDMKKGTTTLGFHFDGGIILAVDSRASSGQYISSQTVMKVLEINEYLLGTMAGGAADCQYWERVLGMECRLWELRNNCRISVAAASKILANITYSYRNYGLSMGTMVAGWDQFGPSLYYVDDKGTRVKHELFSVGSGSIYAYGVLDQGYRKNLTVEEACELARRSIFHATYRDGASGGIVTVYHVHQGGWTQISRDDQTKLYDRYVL
The test can be described thus: Trypanosoma cruzi proteasome chymotrypsin-like activity (TcProtChymo) assay. Further: in the data most compounds retested in dose-response had high values. Conditions: 9.37 µM. It counts as functional.

The species entered for the next test is Homo sapiens. Briefly: To identify inhibition of the IFN signalling (Jak-Stat) pathway via expression of an eGFP reporter gene under the control of an IFN-stimulated response element (ISRE) containing MxA promoter. The class given is functional. Conditions: 30 µM.
For test [7], the target named is T4, Tyrosyl-tRNA synthetase, putative (Trypanosoma cruzi (strain CL Brener)) (UniProt Q4DSP6).
T4 sequence (whole entry): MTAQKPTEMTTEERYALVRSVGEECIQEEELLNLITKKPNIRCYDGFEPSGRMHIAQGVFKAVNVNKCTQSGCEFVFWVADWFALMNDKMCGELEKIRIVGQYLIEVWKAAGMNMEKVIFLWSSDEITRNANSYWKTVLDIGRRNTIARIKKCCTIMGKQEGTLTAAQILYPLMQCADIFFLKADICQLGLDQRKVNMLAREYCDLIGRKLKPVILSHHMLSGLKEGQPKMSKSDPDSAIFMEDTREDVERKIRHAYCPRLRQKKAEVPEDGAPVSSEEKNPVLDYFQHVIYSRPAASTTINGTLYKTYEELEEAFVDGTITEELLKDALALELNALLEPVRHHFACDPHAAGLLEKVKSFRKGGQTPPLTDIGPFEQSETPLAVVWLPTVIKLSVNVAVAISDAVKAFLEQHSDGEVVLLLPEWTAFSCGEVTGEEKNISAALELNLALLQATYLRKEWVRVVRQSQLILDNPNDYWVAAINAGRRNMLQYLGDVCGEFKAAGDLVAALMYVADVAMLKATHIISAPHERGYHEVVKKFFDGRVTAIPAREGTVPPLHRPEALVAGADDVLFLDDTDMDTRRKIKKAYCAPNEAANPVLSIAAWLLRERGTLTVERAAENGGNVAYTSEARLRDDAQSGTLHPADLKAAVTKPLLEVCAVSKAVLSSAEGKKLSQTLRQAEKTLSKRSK
The test can be described thus: Trypanosoma cruzi tyrosyl tRNA synthetase (TcYRS) _High Tyrosine SOP. Further: in the data most compounds retested in dose-response had high values. Conditions: 30 µM. The class given is functional.

Test [8] has as its target T4, Tyrosyl-tRNA synthetase, putative (Trypanosoma cruzi (strain CL Brener)). Briefly: Trypanosoma cruzi tyrosyl tRNA synthetase (TcYRS) SOP. It counts as functional. Conditions: 30 µM.
The target of test [9] is Chromo domain-containing protein 1 (Saccharomyces cerevisiae (strain ATCC 204508 / S288c) (Baker's yeast)) (UniProt P32657). Briefly: ScCHD-1 Enzyme Inhibition Assay. Further: in the data most compounds retested in dose-response had high values. Particulars: 30 µM. The class given is functional.
Sequence of Chromo domain-containing protein 1 (Saccharomyces cerevisiae (strain ATCC 204508 / S288c) (Baker's yeast)) (P32657 whole entry, the tested form may be a part): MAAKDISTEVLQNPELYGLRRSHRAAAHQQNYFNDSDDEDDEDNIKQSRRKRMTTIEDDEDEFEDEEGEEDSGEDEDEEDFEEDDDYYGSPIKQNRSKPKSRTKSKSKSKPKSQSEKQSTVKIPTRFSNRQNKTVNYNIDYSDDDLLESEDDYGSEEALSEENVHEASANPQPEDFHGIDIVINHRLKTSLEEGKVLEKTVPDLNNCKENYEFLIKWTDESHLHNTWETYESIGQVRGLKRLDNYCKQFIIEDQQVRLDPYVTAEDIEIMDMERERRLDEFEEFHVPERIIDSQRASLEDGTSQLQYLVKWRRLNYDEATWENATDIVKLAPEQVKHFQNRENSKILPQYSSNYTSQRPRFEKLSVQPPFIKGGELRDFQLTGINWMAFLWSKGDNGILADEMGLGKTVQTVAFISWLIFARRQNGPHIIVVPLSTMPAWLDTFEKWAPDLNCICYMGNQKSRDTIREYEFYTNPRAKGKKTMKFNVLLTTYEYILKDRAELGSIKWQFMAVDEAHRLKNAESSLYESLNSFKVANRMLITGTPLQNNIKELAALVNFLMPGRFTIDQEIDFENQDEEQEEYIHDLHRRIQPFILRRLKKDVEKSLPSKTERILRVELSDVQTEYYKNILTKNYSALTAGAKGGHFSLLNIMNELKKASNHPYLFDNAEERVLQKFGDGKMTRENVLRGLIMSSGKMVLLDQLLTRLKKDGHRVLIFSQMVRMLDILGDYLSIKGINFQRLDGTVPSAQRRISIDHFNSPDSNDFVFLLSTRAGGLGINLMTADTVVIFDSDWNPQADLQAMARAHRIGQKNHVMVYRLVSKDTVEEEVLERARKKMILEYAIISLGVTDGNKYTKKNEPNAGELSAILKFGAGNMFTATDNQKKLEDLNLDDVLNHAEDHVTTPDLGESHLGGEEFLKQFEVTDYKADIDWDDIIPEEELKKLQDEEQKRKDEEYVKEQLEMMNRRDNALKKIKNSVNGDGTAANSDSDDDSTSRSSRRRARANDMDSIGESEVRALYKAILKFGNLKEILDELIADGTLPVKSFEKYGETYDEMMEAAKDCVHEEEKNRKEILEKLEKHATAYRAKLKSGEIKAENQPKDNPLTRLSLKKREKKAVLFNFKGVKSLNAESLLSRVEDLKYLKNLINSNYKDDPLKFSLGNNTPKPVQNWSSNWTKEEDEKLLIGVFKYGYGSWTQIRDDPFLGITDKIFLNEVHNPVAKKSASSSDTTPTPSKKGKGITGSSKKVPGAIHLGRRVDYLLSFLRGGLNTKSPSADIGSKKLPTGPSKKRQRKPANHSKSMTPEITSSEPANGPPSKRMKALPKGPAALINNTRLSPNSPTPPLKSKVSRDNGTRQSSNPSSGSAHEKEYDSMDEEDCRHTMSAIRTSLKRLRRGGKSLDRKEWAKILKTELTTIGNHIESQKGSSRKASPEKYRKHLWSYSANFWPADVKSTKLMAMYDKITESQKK

Sequence of Sialic acid-binding Ig-like lectin 9 (Homo sapiens) (Q9Y336 whole entry): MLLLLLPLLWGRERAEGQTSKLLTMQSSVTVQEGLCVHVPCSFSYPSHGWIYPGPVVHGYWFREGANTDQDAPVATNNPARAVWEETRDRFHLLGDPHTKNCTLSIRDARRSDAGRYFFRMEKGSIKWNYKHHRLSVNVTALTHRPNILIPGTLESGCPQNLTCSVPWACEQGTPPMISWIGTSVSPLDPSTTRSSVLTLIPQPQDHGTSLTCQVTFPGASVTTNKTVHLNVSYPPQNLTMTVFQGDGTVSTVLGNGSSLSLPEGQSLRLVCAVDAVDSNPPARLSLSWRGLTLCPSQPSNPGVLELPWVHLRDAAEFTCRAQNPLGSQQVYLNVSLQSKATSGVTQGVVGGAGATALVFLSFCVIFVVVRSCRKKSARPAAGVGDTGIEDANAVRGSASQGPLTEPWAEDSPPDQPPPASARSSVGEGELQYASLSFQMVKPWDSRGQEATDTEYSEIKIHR
Sequence of Protein translocase subunit SecA (Escherichia coli (strain K12)) (P10408 whole entry): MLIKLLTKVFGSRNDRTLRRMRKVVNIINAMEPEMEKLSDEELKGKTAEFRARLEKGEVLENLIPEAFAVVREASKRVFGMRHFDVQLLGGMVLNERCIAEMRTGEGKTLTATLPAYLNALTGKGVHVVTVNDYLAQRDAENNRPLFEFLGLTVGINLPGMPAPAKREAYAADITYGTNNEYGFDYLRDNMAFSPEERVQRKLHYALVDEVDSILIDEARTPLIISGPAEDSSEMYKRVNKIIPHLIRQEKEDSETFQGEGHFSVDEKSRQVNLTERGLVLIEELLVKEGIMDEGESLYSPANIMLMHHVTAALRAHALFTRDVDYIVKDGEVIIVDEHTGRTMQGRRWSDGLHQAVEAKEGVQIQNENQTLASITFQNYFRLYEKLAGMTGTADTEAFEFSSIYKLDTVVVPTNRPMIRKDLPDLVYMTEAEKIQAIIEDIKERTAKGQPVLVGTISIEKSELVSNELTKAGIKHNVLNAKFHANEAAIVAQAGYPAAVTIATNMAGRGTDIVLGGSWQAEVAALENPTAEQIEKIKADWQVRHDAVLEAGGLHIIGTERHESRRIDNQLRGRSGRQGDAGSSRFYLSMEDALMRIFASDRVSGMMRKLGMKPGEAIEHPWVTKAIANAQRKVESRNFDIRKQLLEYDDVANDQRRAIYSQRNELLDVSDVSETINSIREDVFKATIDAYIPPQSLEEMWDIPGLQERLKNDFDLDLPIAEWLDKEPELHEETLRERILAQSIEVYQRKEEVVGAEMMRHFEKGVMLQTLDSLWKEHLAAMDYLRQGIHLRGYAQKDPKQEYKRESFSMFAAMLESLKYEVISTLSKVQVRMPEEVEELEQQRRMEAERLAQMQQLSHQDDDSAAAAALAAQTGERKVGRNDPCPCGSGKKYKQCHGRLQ

Turning to `COc1ccc(Cc2cccc(C3CCN(C)CC3)n2)cc1`, the Percent Effect in test [1] was -2.99%; in test [2] it was -55.4%; in test [3] it was 8.96%; in test [4] it was 9.53%; in the test on Trypanosoma cruzi, -0.395%; in test [5], -1.62%. The Percent Effect in test [6] came to 6.55%; in the test listed under Homo sapiens it was 2.93%; in test [7], 5.38%; in [8] it was 1.3%; in test [9], 1.29%.

Regarding `CNS(=O)(=O)c1ccc(C(=O)NCCc2ccccn2)cc1`, the Percent Effect is -1.2% in test [1]; 13.2% in test [2]; -0.141% in test [3]; 1.24% in test [4]; -0.28% in the test on Trypanosoma cruzi; -5.4% in test [5]. The Percent Effect in test [6] was 10.2%; in the test filed under Homo sapiens, -22.9%; in test [7], 7.39%; in test [8], 16.1%; in test [9], -7.59%.

Regarding `O=C(C[C@@H]1COC[C@H]2CN(Cc3ccc(F)cc3)C[C@@H]12)N1CCCCO1`, the Percent Effect was -4.42% in [1]; 6.67% in test [2]; 4.91% in test [3]; 6.17% in test [4]; -2.36% in the test with Trypanosoma cruzi; -0.176% in test [5]. For the same compound, the Percent Effect in test [6] is 16.1%; in the test listed under Homo sapiens, 19%; in [7], 2.12%; in [8] it was 7.69%; in [9], -5.03%.

In the case of `COC(=O)c1ccc(N2CCN(CCC#N)C(C)C2)cc1` (stereo not drawn), the Percent Effect in [1] is -7.22%; in test [2], 10.5%; in test [3], 3.82%; in test [4] it was -3.31%; in the test on Trypanosoma cruzi, -8.12%; in test [5], -0.36%. Also, the Percent Effect in [6] was determined as 4.15%; in the test listed under Homo sapiens it was 5%; in [7], 5.42%; in test [8], 3.7%; in test [9], 0.577%.

As for `Cn1cc(CCC(=O)N2C[C@H]3CC[C@@H]2CN(Cc2ccccc2)C3)cn1`, the Percent Effect was -5.96% in test [1]; 4.17% in test [2]; 9.13% in test [3]; -7.5% in [4]; -1.07% in the test with Trypanosoma cruzi; -3.53% in test [5]. The Percent Effect in test [6] is 8.77%; in the test listed under Homo sapiens, -28.4%; in [7] it was 1.05%; in [8] it was 5.13%; in test [9], -1.41%.

As for `O=C(Cc1csc(-c2ccc(Cl)cc2)n1)NC(C(=O)O)c1ccccc1` (stereo not drawn), the Percent Effect is -2.32% in [1]; -1.33% in test [2]; 10.5% in test [3]; 1.1% in test [4]; -3.73% in the test with Trypanosoma cruzi; -9.68% in test [5]. For the same compound, the Percent Effect in test [6] was 14.6%; in the test listed under Homo sapiens, 0.509%; in test [7], 1.06%; in [8] it was -2.56%; in test [9], -10%.

Take `COc1cccc2c1ccn2CCC(=O)NCCCC(=O)O`: the Percent Effect in [1] is -1.03%; in test [2] it was 20%; in [3] it was 1.22%; in test [4], -4.11%; with Trypanosoma cruzi, -4.32%; in [5], -2.99%. The Percent Effect in test [6] is 13.5%; in the test listed under Homo sapiens it was -6.02%; in test [7] it was 5.29%; in [8], 5.13%; in test [9], -9.24%.

With `CC(NC(=O)N(C)Cc1ccsc1)c1ccc2c(c1)NC(=O)CO2` (stereo not drawn), the Percent Effect in [1] was -2.37%; in [2], 13.2%; in [3], 0.427%; in test [4], 7.9%; with Trypanosoma cruzi, 6.39%; in test [5], 1.15%. The Percent Effect in [6] is 8.52%; in the test filed under Homo sapiens, 9.49%; in test [7], 5.39%; in [8], 19.5%; in test [9], -10.1%.
